Inconclusive results are not listed. Values without a mark were called inactive. The source made the active and inactive calls. Calls come from the whole dose curve; as a rule, active = well fitted inhibition curve with a large enough effect in the signal ratio in the repeat runs (not every such curve was filed as active); inconclusive = weak or mixed curves, or effect the other way; inactive = flat fitted curve, though single readings scatter; the % refers to the signal ratio.
Assay: cAMP Responsive Elements (CRE) small molecule antagonists, cell-based qHTS assay (AID 1963591)
Settings: CRE-bla HEK293T, beta-lactamase FRET ratio; series mostly up to 92.4 µM; activity change, negative = inhibition: at the top concentration
Source text: U.S. Tox21 Program National Center for Advancing Translational Sciences [NCATS] Division of Preclinical Innovation [DPI] U.S. Environmental Protection Agency [EPA] National Institutes of Environmental Health Sciences [NIEHS] National Toxicology Program [NTP] U.S. Food and Drug Administration [FDA] Tox21 Assay Overview: CREB (cyclic-AMP Responsive Element Binding Protein) is a cellular transcription factor. It binds to certain DNA sequences called cAMP Responsive Elements (CRE) and regulates the transcription of the genes. […] This cell line can be used to find agonists/antagonists of the cyclic AMP signaling pathway. The activation of the report gene under culture conditions can be detected by fluorescence intensity. This cell line has been used to screen the Tox21 10K compound library to […].
Tox21 Assay Protocol Summary: CRE-bla Hek 293T cells were suspended in assay medium (DMEM containing 10% dialyzed FBS, 0.1 mM NEAA, 1 mM sodium pyruvate and 25 mM HEPES) and dispensed at 2,000 cells/4 uL /well into 1536-well black wall/clear bottom plates using a Multidrop Combi (ThermoFisher Scientific, Waltham, MA) dispenser. After the assay plates were incubated at 37 C/5% CO2 for 18 hrs, 23 nL of compounds dissolved in DMSO, positive controls or DMSO only was transferred to the assay plate by a pintool workstation (Kalypsys, San Diego, CA), followed by addition of 1 […] uL of 1.25uM NKH477 (0.25 uM as final concentration) in assay medium using a Flying Reagent Dispenser (Aurora Discovery, San Diego, CA). The plates were incubated at 37 C and 5% CO2 for 3 hrs. Then 1 uL of LiveBLAzer B/G FRET substrate (Invitrogen, Carlsbad, CA) was added to each well using Bioraptr Flying Reagent Dispenser (FRD, Aurora Discovery, San Diego, CA). The plates were incubated at room temperature for 2 h.
% is set by controls: 0 for no effect and ±100 for the full control effect; potency is the fitted concentration of half-maximal effect.

Row | Structure (SMILES) | Potency | activity change, negative = inhibition
1 | CN/C(=C\[N+](=O)[O-])NCCSCc1ccc(CN(C)C)o1 | inactive | –
2 | CC(C)(C)OCC1CO1 (stereo not given) | – | -6.26%
3 | CN1N=C(C(N)=O)CCC1=O | – | -13.3% [at 42.4 µM]
4 | CCCCCCCCCCCC(=O)OCC(C)OC(=O)CCCCC(=O)O (stereo not given) | – | 10.9% [at 42.4 µM]
5 | C=CC(=O)OCCOC(=O)C=C | – | 13.1%
6 | CCCCCC(=O)CC | – | -0.131%
7 | COc1cc(C)c(Cc2cnc(N)nc2N)cc1OC | – | -3.71% [at 42.4 µM]
8 | Clc1ccccc1-c1nc(-c2ccncc2)no1 | – | 6.49% [at 42.4 µM]
9 | CCCCCCOCCOCCO | – | 1.94%
10 | c1ccc(CCCc2ccncc2)cc1 | – | 5.67%
11 | O=C1Nc2ccccc2C1=O | – | -1.16%
12 | CCc1ccc(Br)cc1 | – | -2.96%
13 | CC(C)c1ccccc1O | – | -1.29%
14 | CC(=O)OCCc1ccccc1 | – | -0.589%
15 | CCCCC(CC)COC(=O)c1ccc(O)cc1 (stereo not given) | 40.3 µM (active) | –
16 | Nc1cc(=O)[nH]c(N)n1 | – | 4.36% [at 42.4 µM]
17 | O=C(O)c1ccccc1C(c1ccc(O)cc1)c1ccc(O)cc1 | inactive | –
18 | CC[N+](C)(C)c1cccc(O)c1 | – | 0.369% [at 42.4 µM]
19 | O=C1CCC(=O)O1 | – | 2.84%
20 | C#CC(O)CCC (stereo not given) | – | -2.82%

Row | Structure (SMILES) | Potency | activity change, negative = inhibition
21 | C1CSCCS1 | – | 1.44%
22 | CC(C)c1ccc2c(C(C)C)cc(C(C)C)c(S(=O)(=O)O)c2c1 | – | -3.45%
23 | C1CCSC1 | – | 1.49%
24 | CCc1occc(=O)c1O | – | -4.18%
25 | CC/C(=C(/CC)c1ccc(O)cc1)c1ccc(O)cc1 | – | -12.7% [at 42.4 µM]
26 | Oc1ccc2cc(SSc3ccc4cc(O)ccc4c3)ccc2c1 | – | -2.74%
27 | CC1(C)COCN1 | – | -0.539%
28 | C=CCOCC(CO)(COCC=C)COCC=C | – | -1.47% [at 42.4 µM]
29 | O=C(O)C1CCC(C(=O)O)CC1 (stereo not given) | – | -6.16%
30 | Nc1cc(S(=O)(=O)O)cc2cc(S(=O)(=O)O)cc(O)c12 | – | -13.8%
31 | Cc1cc(C)c(N)c(Cl)c1 | – | -0.655%
32 | C[Si](C)O[Si](C)C | – | 0.291%
33 | CN(Cc1cnc2nc(N)nc(N)c2n1)c1ccc(C(=O)N[C@@H](CCC(=O)O)C(=O)O)cc1 | – | -11.6% [at 42.4 µM]
34 | Clc1nc2ccccc2s1 | – | -8.49%
35 | CCC(C)c1ccccc1 (stereo not given) | – | -0.302%
36 | O=CC1CC1 | – | -4.66%
37 | Cc1cc(C)cc(OCC2CNC(=O)O2)c1 (stereo not given) | – | -7.33% [at 42.4 µM]
38 | O=c1[nH]c2ccc(Cl)cc2o1 | – | 27.3%
39 | C=CCCCCCCCCCCC | – | -0.765% [at 8.39 µM]
40 | CCCCC/C=C/C=C/C=O | inactive | –
